Laboratory results reported in PubChem BioAssay AID743126 (The Scripps Research Institute Molecular Screening Center, 2013).
Out of some 370,000 compounds screened, about 2,100 (0.57%) were called active. What follows is part of a selection rich in actives, with near analogues and random picks from the rest. A number with no mark means an inactive call.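 Rule for the calls: active = inhibition above mean plus 3 SD of compounds lying within the high and low control bounds (cut at about 19% in these data); inactive = the rest.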

Each compound was assayed against Group 3 secretory phospholipase A2 (Homo sapiens) (UniProt Q9NZ20) (assay: human group III sPLA2 inhibitors, primary screen, biochemical, QFRET, BODIPY PC-A2 liposome substrate (AID 743126;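 note: 0% = median of test compound wells and 100% = no enzyme DMSO wells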)). Conditions: QFRET BODIPY PC-A2 liposome hydrolysis, fluorescence; at 12.2 µM; active compounds read high.
Sequence of Group 3 secretory phospholipase A2 (Homo sapiens) (Q9NZ20 whole entry, looked up): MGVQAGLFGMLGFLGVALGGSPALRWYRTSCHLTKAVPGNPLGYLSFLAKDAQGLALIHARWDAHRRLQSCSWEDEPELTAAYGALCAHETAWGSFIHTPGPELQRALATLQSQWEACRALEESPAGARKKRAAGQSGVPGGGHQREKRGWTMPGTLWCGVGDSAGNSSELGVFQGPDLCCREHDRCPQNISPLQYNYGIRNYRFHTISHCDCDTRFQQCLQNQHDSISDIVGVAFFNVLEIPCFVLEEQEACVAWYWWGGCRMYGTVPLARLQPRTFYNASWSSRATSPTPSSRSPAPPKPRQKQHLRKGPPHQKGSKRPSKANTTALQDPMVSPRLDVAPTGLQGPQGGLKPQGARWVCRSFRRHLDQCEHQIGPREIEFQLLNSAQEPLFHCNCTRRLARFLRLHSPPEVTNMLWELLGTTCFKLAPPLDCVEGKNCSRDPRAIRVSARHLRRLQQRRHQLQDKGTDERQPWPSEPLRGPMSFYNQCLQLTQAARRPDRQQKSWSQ
Work on COC(=O)C12C=C3CC(c4ccccc4)=C3C(=O)N1Cc1[nH]c3ccccc3c1C2 (centres undefined) yielded an inhibition of -7.07%. COc1cccc(CNC(=O)C2CCCN(c3nc4ccccc4o3)C2)c1OC (centres undefined) was tested, and the inhibition was 10.2%. Compound COc1cc(/C=C/C(=O)n2cnc3ccccc32)cc(OC)c1OC has an inhibition of 11.9%. C=CS(=O)(=O)N(Cc1nnn(Cc2ccccc2)c1Br)[C@H](C(=O)OC)C(C)C was tested, and the inhibition was 4.97%. COc1cccc2c(C)c(C(=O)O)[nH]c12 showed an inhibition of -1.9%. Work on CCCC[C@H]1C2CC(OC(=O)NCc3ccccc3)C(C2)[C@H]2CCCCN21 (some centres undefined) yielded an inhibition of 9.24%. CC(NCc1ccco1)C(=O)N1CCCCC1 (centres undefined) gave an inhibition of 3.8%. In the case of Cc1ccc(S(=O)(=O)N2CCOCC2)cc1C(=O)Nc1ccccc1N1CCCC1, the inhibition is reported as 1.07%. In the case of CSC1=NN(c2ccccc2)CN(c2ccccc2)N1C, the inhibition is reported as 21.7% (active). Compound CCOc1ccc(NS(=O)(=O)c2ccc(C)c(C(N)=O)c2)cc1 has an inhibition of 2.14%. Work on Cc1cc2cc(CNC(=O)c3cccs3)ccc2[nH]1 yielded an inhibition of 1.16%. Compound Cc1ccc2c(c1)N(CC(=O)N1CCCc3ccccc31)C(=O)C(C)O2 (centres undefined) has an inhibition of 0.55%. With CCN(CC)C(=O)CC[C@H]1CC[C@]2(CCCN(Cc3ccc(Cl)cc3)C2)O1 the inhibition was 6.37%. Cc1ccc(-c2nnc(SCC(=O)Nc3ccc(Oc4ccccc4)cc3)n2Cc2ccco2)cc1 showed an inhibition of -6.88%. Cn1c2c(c(=O)n(C)c1=O)C1c3ccccc3OCC1C(C)(C)O2 (centres undefined) was tested, and the inhibition was 20.6% (active). In the case of Cc1ccc(C2CC(c3cccc(C)c3)n3nc(N)nc3N2)cc1 (centres undefined), the inhibition is reported as 25.2% (active). Nc1ccc2[nH]c(=S)sc2c1 showed an inhibition of 1.91%. CCc1cccc(CC)c1NC(=S)NCc1ccc2[nH]c(C)cc2c1 was tested, and the inhibition was 20.3% (active). With Brc1ccccc1C1N=C(c2ccccc2)NO1 (centres undefined) the inhibition was 9.79%. For CC(C(=O)Nc1ccccc1-c1ccccc1)N1CCOCC1 (centres undefined), the inhibition was 19.6% (active). COc1cccc(CNCCc2c[nH]c3ccccc23)c1OCc1ccccc1F showed an inhibition of -6.09%. For Cc1ccc(NC(=O)Cc2cccc(F)c2)c(S(=O)(=O)N2CCOCC2)c1, the inhibition was -2.31%. O=C(CSc1nnc(COc2ccccc2)n1Cc1ccco1)c1ccc2ccccc2c1 gave an inhibition of -53.5%. For CCCc1cc(-c2n[nH]c(=S)n2Cc2ccccc2)cs1, the inhibition was 2.87%.
